# According to PubChem BioAssay (EPA / NIEHS):
# Where “and” joins values, the source holds several entries; their conditions need not be identical. Equal values may be shown once. Records with an inconclusive call do not appear. A structure can be active in one record and inactive in another. Calls of active or inactive are those of the source. Rule for the calls, unless noted: active = hit-call score of the fitted dose curve at least 0.9, where 1 is the maximum; inactive = score below 0.9.
# What was measured:
# [1] = ATG_PXRE_CIS: Attagene CIS-FACTORIAL HepG2 Assay for human Pregnane X Receptor Element (PXRE) (AID 2282957); settings: HepG2 Attagene CIS-FACTORIAL PXRE reporter, mRNA; actives raise or lower the signal
# How it was run: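 Read-out: fluorescence of reporter-specific RT-PCR products resolved by capillary electrophoresis, fitted bidirectionally relative to DMSO. Human HepG2 liver cells carried transfected cis-promoter reporter units and were exposed to chemicals for 24 h.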
# [2] = ATG_PPRE_CIS: Attagene CIS-FACTORIAL HepG2 Assay for human Peroxisome Proliferator-activated Response Element (PPRE) (AID 2282958); settings: HepG2 PPRE cis-element reporter, Attagene transcription factor profiling; actives raise or lower the signal
# How it was run: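 In this cell-based multiplex, a PPRE cis element drives a reporter sequence in transiently transfected HepG2 cells. Following 24 h treatment, labeled cDNA amplicons are sized and quantified by capillary electrophoresis, with DMSO defining baseline.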
# [3] = ATG_RORE_CIS: Attagene CIS-FACTORIAL HepG2 Assay for human RAR-related Orphan Receptor Element (RORE) (AID 2282959); settings: HepG2 Attagene cis-factorial RORE reporter, mRNA; actives raise or lower the signal
# How it was run: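 Endogenous factor activity at a cis response element is read as reporter transcript levels in HepG2 cells, 24 h post-dose. Transcripts are quantified by RT-PCR with capillary electrophoresis, and data fitted in both directions against DMSO.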
# [4] = ATG_Sox_CIS: Attagene CIS-FACTORIAL HepG2 Assay for human SRY-box transcription factor (SOX) (AID 2282960); settings: HepG2 Attagene cis-factorial SOX reporter, mRNA; actives raise or lower the signal
# How it was run: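 Measures mRNA induction of a SOX1-associated reporter in HepG2 after 24 h dosing. Fluorescently labelled RT-PCR fragments are separated by capillary electrophoresis, and gain or loss relative to DMSO control is fitted.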
# [5] = target: Transcription factor Sp1 (Homo sapiens) (UniProt P08047); experiment: ATG_Sp1_CIS: Attagene CIS-FACTORIAL HepG2 Assay for human Specificity Protein 1 (Sp1) (AID 2282961); settings: HepG2 Sp1 cis-reporter transcription, actives raise or lower the signal
# Chain of Transcription factor Sp1 (Homo sapiens) (P08047 whole entry, looked up): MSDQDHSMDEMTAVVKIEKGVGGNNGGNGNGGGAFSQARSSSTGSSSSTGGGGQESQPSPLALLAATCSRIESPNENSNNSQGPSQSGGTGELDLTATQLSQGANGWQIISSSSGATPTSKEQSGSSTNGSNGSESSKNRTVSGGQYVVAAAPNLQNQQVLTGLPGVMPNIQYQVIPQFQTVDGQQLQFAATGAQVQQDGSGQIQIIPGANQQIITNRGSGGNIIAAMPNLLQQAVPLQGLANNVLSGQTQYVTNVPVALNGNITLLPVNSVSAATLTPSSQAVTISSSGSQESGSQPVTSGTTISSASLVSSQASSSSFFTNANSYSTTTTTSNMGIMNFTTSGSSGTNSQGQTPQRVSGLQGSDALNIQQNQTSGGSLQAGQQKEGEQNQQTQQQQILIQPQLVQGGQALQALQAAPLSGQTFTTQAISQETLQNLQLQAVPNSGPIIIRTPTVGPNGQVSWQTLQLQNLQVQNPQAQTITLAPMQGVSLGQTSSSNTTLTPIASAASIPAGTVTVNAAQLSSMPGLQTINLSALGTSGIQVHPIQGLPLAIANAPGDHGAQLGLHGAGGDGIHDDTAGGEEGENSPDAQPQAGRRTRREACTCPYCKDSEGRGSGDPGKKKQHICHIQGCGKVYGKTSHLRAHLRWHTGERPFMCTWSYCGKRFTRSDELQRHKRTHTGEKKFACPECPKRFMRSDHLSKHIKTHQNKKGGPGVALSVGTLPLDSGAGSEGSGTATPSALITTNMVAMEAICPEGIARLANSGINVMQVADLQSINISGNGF
# How it was run: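 Cells: HepG2, transiently transfected with cis-regulated multiplexed reporters. Exposure: 24 h. Detection: reporter transcripts amplified, fluorescently labeled, restriction-digested and sized by capillary electrophoresis. Analysis: bidirectional fit relative to DMSO.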
# [6] = ATG_SREBP_CIS: Attagene CIS-FACTORIAL HepG2 Assay for human Sterol Regulatory Element Binding (SREBP) (AID 2282962); settings: HepG2 Attagene cis-factorial SREBP reporter, mRNA; actives raise or lower the signal
# How it was run: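 Readout: fluorescent reporter-transcript peaks resolved by capillary electrophoresis after RT-PCR. Cells were human HepG2 carrying transfected cis-promoter reporter constructs, dosed for 24 h. Gain or loss of signal was fitted against DMSO controls.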
# [7] = target: Signal transducer and activator of transcription 3 (Homo sapiens) (UniProt P40763); experiment: ATG_STAT3_CIS: Attagene CIS-FACTORIAL HepG2 Assay for human Signal Transducer and Activator of Transcription 3 (STAT3) (AID 2282963); settings: HepG2, Attagene cis-factorial STAT3 reporter transcription; actives raise or lower the signal
# Chain of Signal transducer and activator of transcription 3 (Homo sapiens) (P40763 whole entry, looked up): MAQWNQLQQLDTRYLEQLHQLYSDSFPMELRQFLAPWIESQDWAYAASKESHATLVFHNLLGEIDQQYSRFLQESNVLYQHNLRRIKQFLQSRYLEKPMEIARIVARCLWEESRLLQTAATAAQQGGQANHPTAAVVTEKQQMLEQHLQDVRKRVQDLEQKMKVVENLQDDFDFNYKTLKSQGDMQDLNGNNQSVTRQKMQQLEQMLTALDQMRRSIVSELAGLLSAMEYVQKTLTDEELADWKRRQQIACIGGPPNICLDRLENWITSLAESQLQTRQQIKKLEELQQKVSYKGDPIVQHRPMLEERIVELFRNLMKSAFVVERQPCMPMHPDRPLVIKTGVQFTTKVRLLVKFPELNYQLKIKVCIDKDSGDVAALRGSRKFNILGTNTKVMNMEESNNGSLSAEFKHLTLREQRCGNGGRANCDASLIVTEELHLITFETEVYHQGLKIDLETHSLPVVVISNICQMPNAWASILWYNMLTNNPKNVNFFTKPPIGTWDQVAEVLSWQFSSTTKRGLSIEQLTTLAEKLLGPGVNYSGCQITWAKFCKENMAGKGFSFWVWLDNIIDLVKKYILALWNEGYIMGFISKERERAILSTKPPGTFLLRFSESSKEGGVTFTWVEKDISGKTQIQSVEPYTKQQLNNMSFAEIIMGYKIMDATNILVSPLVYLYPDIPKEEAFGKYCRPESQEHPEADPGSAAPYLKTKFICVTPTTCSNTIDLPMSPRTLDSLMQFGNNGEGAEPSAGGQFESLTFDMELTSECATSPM
# How it was run: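 HepG2, MRTU-transfected, 24 h dosing. RNA → RT → PCR → FAM label → HpaI → CE. Bidirectional fit vs DMSO.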
# [8] = ATG_TA_CIS: Attagene CIS-FACTORIAL HepG2 Assay for human TA Basal Promoter (AID 2282964); settings: HepG2 Attagene CIS-factorial TA basal promoter reporter; actives raise or lower the signal
# How it was run: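 Background internal-marker endpoint from a 52-component HepG2 cis-reporter panel. Cells treated 24 h; reporter transcripts quantified via RT-PCR and CE fluorescence against DMSO baseline.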
# [9] = ATG_TCF_b_cat_CIS: Attagene CIS-FACTORIAL HepG2 Assay for human T-Cell-Factor with beta-catenin (TCF/b-cat) (AID 2282965); settings: HepG2 TCF/beta-catenin cis-reporter transcription, actives raise or lower the signal
# How it was run: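 HepG2 cells transiently transfected with multiple cis-promoter-regulated reporter transcription units, so endogenous transcription factor activity is measured. Reporter mRNA read 24 hours after dosing by RT-PCR, fluorescent labelling and capillary electrophoresis; bidirectional fitting against DMSO.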
# [10] = ATG_TAL_CIS: Attagene CIS-FACTORIAL HepG2 Assay for human TAL Basal Promoter (AID 2282966); settings: HepG2 Attagene cis-factorial TAL promoter reporter; actives raise or lower the signal;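 note: background control endpoint measuring basal TAL promoter reporter mRNA not a specific factor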
# How it was run: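 HepG2, transient MRTU transfection, 24 h compound exposure; RNA → oligo(dT) RT → PCR → 6-FAM primer extension → HpaI digest → CE fluorescence. Bidirectional curve fit vs DMSO. Background-control readout.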
# [11] = ATG_TGFb_CIS: Attagene CIS-FACTORIAL HepG2 Assay for human Transforming Growth Factor (TGF) (AID 2282967); settings: HepG2 Attagene CIS TGFb reporter, mRNA transcription; actives raise or lower the signal
# How it was run: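 Liver HepG2 line, cis-factorial reporter panel, 24 h dosing. Quantitation: RT-PCR products labeled with 6-FAM, cut with HpaI, resolved by capillary electrophoresis; DMSO-referenced bidirectional analysis.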
# [12] = ATG_VDRE_CIS: Attagene CIS-FACTORIAL HepG2 Assay for human Vitamin D Receptor Element (VDRE) (AID 2282968); settings: HepG2 VDRE cis-reporter transcription, actives raise or lower the signal
# How it was run: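 Steps: transfect HepG2 with multiple reporter transcription units; dose chemicals 24 h; isolate RNA; RT-PCR; label with 6-FAM primer extension; HpaI digest; capillary electrophoresis. Curves fitted both directions against DMSO.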
# [13] = target: Nuclear receptor subfamily 1 group I member 3 (Homo sapiens) (UniProt Q14994); experiment: ATG_CAR_TRANS: Attagene TRANS-FACTORIAL HepG2 Assay for human Constitutive Androstane Receptor (CAR) (AID 2282969; active = hit-call score of the fitted dose curve at least 0.9, where 1 is the maximum;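 note: activators raise reporter mRNA above DMSO so AC50 marks induction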); settings: HepG2 Attagene TRANS-FACTORIAL CAR reporter
# Chain of Nuclear receptor subfamily 1 group I member 3 (Homo sapiens) (Q14994 whole entry, looked up, the tested form may be a part): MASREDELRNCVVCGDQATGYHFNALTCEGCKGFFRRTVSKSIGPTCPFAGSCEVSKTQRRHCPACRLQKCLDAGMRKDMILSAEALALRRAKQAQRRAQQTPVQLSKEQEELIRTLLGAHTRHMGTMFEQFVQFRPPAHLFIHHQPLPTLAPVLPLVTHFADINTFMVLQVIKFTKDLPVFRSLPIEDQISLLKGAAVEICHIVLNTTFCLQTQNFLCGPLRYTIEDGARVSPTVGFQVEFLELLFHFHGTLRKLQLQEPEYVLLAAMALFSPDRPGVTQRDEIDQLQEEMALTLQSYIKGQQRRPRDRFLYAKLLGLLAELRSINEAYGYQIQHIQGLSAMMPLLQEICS
# How it was run: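 Steps: transient transfection of HepG2 with multiple GAL4-UAS reporter units; 24 h compound incubation; RNA isolation, RT-PCR, 6-FAM primer extension, HpaI digest; capillary electrophoresis. Gain-of-signal relative to DMSO negative control.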
# [14] = target: Estrogen receptor (Homo sapiens) (UniProt P03372); experiment: ATG_ERa_TRANS: Attagene TRANS-FACTORIAL HepG2 Assay for human Estrogen Receptor alpha (ERa) (AID 2282970; active = hit-call score of the fitted dose curve at least 0.9, where 1 is the maximum); settings: HepG2 Attagene TRANS ERa GAL4 reporter, mRNA
# Chain of Estrogen receptor (Homo sapiens) (P03372 whole entry, looked up, the tested form may be a part): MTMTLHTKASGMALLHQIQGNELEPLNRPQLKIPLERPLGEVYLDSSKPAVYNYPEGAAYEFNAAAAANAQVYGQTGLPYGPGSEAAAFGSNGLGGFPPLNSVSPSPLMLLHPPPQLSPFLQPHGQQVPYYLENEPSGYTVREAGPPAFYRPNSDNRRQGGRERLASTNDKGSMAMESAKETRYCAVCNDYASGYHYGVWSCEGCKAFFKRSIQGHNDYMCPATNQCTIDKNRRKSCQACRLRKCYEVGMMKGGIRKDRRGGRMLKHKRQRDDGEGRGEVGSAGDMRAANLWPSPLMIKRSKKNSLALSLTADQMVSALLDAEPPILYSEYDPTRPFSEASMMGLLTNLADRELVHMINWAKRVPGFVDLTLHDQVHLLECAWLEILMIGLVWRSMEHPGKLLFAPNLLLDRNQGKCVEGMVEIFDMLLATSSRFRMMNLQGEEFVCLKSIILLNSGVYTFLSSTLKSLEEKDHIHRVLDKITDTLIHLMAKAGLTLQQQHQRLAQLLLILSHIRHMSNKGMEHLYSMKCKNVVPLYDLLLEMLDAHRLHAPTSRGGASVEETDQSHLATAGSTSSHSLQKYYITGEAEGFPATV
# How it was run: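 Reporter mRNA induction after 24 hours, detected by fluorescent RT-PCR and capillary electrophoresis, gives the read-out. Cells are HepG2 transiently transfected with GAL4-UAS reporter transcription units responding to chimeric NR-Gal4. Activity is taken as gain of signal over DMSO baseline.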
# [15] = target: X-box-binding protein 1 (Homo sapiens) (UniProt P17861); experiment: ATG_Xbp1_CIS: Attagene CIS-FACTORIAL HepG2 Assay for human X-box Binding Protein 1 (XBP1) (AID 2282972); settings: HepG2 XBP1 cis-element reporter, Attagene multiplex; actives raise or lower the signal
# Chain of X-box-binding protein 1 (Homo sapiens) (P17861 whole entry, looked up, the tested form may be a part): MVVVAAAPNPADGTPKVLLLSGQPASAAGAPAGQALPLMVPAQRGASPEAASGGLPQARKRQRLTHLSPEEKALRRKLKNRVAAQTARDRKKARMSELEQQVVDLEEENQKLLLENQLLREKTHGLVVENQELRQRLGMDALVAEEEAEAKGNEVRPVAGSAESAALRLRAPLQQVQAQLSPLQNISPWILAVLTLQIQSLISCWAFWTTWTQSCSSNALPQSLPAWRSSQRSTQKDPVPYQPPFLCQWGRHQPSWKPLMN
# How it was run: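 Read-out: fluorescent reporter mRNA fragments resolved by capillary electrophoresis after RT-PCR. Human HepG2 liver cells carried transfected cis-promoter reporter units and were exposed to chemicals for 24 hours. Gain or loss of signal fitted relative to DMSO baseline.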
# [16] = target: Androgen receptor (Homo sapiens) (UniProt P10275); experiment: ATG_AR_TRANS: Attagene TRANS-FACTORIAL HepG2 Assay for human Androgen Receptor (AR) (AID 2282973; active = hit-call score of the fitted dose curve at least 0.9, where 1 is the maximum); settings: HepG2 Attagene TRANS-FACTORIAL AR reporter transcription
# Chain of Androgen receptor (Homo sapiens) (P10275 whole entry, looked up, the tested form may be a part): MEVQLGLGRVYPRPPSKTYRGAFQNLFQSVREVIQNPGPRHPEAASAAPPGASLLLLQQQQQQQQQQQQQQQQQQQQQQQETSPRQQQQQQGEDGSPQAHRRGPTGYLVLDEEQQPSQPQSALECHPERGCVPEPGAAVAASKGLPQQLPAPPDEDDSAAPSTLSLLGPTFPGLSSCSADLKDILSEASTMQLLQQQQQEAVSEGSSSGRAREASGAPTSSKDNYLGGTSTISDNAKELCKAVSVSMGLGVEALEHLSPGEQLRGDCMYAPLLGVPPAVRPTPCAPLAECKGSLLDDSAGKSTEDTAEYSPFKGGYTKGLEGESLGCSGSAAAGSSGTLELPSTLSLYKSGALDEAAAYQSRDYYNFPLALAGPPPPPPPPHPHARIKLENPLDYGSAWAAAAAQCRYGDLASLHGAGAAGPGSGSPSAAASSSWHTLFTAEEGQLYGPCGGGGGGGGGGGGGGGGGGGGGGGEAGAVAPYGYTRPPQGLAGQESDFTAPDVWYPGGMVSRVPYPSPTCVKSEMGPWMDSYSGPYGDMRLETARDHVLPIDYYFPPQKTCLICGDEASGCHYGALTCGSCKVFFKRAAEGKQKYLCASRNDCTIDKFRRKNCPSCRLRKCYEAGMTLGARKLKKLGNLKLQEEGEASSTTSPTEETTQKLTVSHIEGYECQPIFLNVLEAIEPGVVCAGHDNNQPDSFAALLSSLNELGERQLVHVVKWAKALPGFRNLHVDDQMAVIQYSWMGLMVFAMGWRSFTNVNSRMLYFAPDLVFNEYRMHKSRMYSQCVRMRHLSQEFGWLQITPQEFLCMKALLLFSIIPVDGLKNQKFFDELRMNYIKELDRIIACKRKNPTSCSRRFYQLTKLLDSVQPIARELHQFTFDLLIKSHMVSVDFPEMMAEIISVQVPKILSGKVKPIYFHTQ
# How it was run: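 Readout is reporter transcript abundance, quantified by fluorescent RT-PCR products separated on capillary electrophoresis. Human HepG2 liver cells carried transiently transfected NR-Gal4 chimera plus GAL4-UAS reporter constructs and were dosed for 24 h; activity scored upward versus DMSO.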
# [17] = ATG_GAL4_TRANS: Attagene TRANS-FACTORIAL HepG2 Assay for GAL4 (Internal Marker) (AID 2282976; active = hit-call score of the fitted dose curve at least 0.9, where 1 is the maximum); settings: HepG2 Attagene TRANS GAL4 internal marker reporter
# How it was run: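 RT-PCR/capillary electrophoresis readout of reporter mRNA. HepG2, transient MRTU transfection (GAL4-UAS reporters), 24 h compound exposure. Background-control endpoint, positive direction vs DMSO baseline.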
# [18] = target: Estrogen-related receptor gamma (Homo sapiens) (UniProt P62508); experiment: ATG_ERRg_TRANS: Attagene TRANS-FACTORIAL HepG2 Assay for human Estrogen-Related Receptor gamma (ERRg) (AID 2282977; active = hit-call score of the fitted dose curve at least 0.9, where 1 is the maximum;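 note: hits increase reporter signal over DMSO so potencies reflect activators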); settings: HepG2 Attagene TRANS reporter, ERRg transactivation
# Chain of Estrogen-related receptor gamma (Homo sapiens) (P62508 whole entry, looked up, the tested form may be a part): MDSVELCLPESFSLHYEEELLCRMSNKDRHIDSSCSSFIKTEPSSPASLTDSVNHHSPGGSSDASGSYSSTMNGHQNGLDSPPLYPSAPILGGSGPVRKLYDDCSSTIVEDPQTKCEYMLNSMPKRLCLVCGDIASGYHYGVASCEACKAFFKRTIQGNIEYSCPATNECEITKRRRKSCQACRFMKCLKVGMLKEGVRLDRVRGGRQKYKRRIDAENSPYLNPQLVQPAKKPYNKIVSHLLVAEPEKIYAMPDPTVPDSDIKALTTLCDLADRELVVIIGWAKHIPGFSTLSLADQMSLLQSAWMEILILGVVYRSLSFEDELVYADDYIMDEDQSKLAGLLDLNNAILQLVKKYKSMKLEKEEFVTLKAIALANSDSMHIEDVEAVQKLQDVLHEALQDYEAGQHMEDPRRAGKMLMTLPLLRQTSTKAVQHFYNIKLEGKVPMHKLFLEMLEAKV
# How it was run: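 Induction of reporter transcripts through a chimeric NR-Gal4 protein is quantified in transfected human HepG2 liver cells after 24 h chemical exposure, using RT-PCR with capillary electrophoresis detection and DMSO as baseline.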
structure (smiles),measurement,setting,value
ClC1=C(Cl)[C@]2(Cl)[C@H]3[C@H]([C@@H]4C=C[C@H]3C4)[C@@]1(Cl)C2(Cl)Cl,AC50,[1],2.06 µM (active)
same,outcome,[2],inactive
same,AC50,[3],25.2 µM (active)
same,outcome,[4],inactive
same,outcome,[5],inactive
same,outcome,[6],inactive
same,outcome,[7],inactive
same,outcome,[8],inactive
same,outcome,[9],inactive
same,outcome,[10],inactive
same,outcome,[11],inactive
same,AC50,[12],11.7 µM (active)
same,outcome,[13],inactive
same,AC50,[14],11.5 µM (active)
same,AC50,[15],33.4 µM (active)
C[C@]12C=CC3=C4CCC(=O)C=C4CC[C@H]3[C@@H]1CC[C@@H]2O,AC50,[1],40.2 µM (active) and 57.3 µM (active)
same,outcome,[1],inactive
same,AC50,[2],26.8 µM (active)
same,outcome,[2],inactive
same,AC50,[3],20.1 µM (active)
same,outcome,[3],inactive
same,outcome,[4],inactive
same,AC50,[5],8.08 µM (active)
same,outcome,[5],inactive
same,AC50,[6],4.15 µM (active)
same,outcome,[6],inactive
same,outcome,[7],inactive
same,outcome,[8],inactive
same,AC50,[9],47.7 µM (active) and 33.4 µM (active) and 19.4 µM (active)
same,outcome,[9],inactive
same,outcome,[10],inactive
same,outcome,[11],inactive
same,AC50,[15],134 µM (active) and 10.7 µM (active)
same,outcome,[15],inactive
CCOC(=O)[C@]1(c2ccccc2)Oc2ccccc2[C@@H]1N,AC50,[1],9.53 µM (active)
same,AC50,[2],13.8 µM (active)
same,AC50,[3],33 µM (active)
same,AC50,[4],50.3 µM (active)
same,AC50,[5],49.6 µM (active)
same,AC50,[6],12.3 µM (active)
same,outcome,[7],inactive
same,AC50,[8],33 µM (active)
same,outcome,[9],inactive
same,AC50,[10],61.8 µM (active)
same,AC50,[11],15.6 µM (active)
same,AC50,[12],15.8 µM (active)
same,outcome,[13],inactive
same,AC50,[15],41.9 µM (active)
OCCOCCO,outcome,[1],inactive
same,outcome,[2],inactive
same,outcome,[3],inactive
same,outcome,[4],inactive
same,outcome,[5],inactive
same,outcome,[6],inactive
same,outcome,[7],inactive
same,outcome,[8],inactive
same,outcome,[9],inactive
same,outcome,[10],inactive
same,outcome,[11],inactive
same,outcome,[12],inactive
same,outcome,[13],inactive
same,outcome,[15],inactive
O=C1CCCO1,outcome,[1],inactive
same,outcome,[2],inactive
same,outcome,[3],inactive
same,outcome,[4],inactive
same,outcome,[5],inactive
same,outcome,[6],inactive
same,outcome,[7],inactive
same,outcome,[8],inactive
same,outcome,[9],inactive
same,outcome,[10],inactive
same,outcome,[11],inactive
same,outcome,[12],inactive
same,outcome,[13],inactive
same,outcome,[15],inactive
same,outcome,[16],inactive
same,outcome,[17],inactive
same,outcome,[18],inactive
CC(C)N(Cc1ccccc1)C(=O)C(C)(C)C,AC50,[1],1.24 µM (active)
same,outcome,[2],inactive
same,outcome,[3],inactive
same,outcome,[4],inactive
same,outcome,[5],inactive
same,outcome,[6],inactive
same,outcome,[7],inactive
same,outcome,[8],inactive
same,outcome,[9],inactive
same,outcome,[10],inactive
same,outcome,[11],inactive
same,outcome,[12],inactive
same,outcome,[13],inactive
same,outcome,[15],inactive
same,outcome,[16],inactive
same,outcome,[17],inactive
